Among all 350,000 compounds or so, about 220 (0.063%) were called active. Where a call stands in place of a potency, no number is given. Another 4% or so got no clear call; they are omitted. The sample holds actives, similar compounds and a random draw of the others, so the mix is not that of the screen. Calls come from the whole dose curve; as a rule, active = well fitted activation curve with a large enough effect; inconclusive = small, poorly fitted or top-dose-only effect; inactive = no such curve, though single readings can be large or run the other way.
Experiment: qHTS for Activators of Integrin-Mediated Alleviation for Muscular Dystrophy; note: nearly all actives have a fitted effect of over 60% in size
Details: alpha7betagal myoblasts, beta-gal FDG fluorescence, 48 h; series mostly up to 38.3 µM
From the text: Integrins are a diverse family of transmembrane cell surface receptors that mediate interactions between cells and the extracellular matrix. These heterodimeric proteins are composed of alpha and beta subunits and the a7b1 interacts with laminin in the extracellular matrix and actin of the cell cytoskeleton. Both chains contribute to ligand binding, but the alpha chain mediates the specificity of the interaction. The alpha7beta1 integrin is a major laminin receptor in skeletal, cardiac and vascular smooth muscle. Mutations in the alpha7 integrin gene are responsible for muscular dystrophy in both humans and mice. The alpha7beta1 integrin is also a major modifier of muscle disease progression in various muscle diseases including Duchenne muscular dystrophy, Fukuyama muscular dystrophy and merosin deficient congenital muscular dystrophy type 1A. […] Transcriptional regulation of the alpha7 integrin gene is poorly understood and probably involves multiple transcription factors. The goal of identifying small molecules that enhance alpha7 integrin expression is two-fold: firstly, such molecules would help us gain insight into the complex transcriptional control of alpha7 integrin. It is known that alpha7 integrin expression is tightly controlled during various stages of development, disease and in response to external stimuli. The second goal of the project is to translate the above finding into a therapeutic strategy for muscular dystrophy. […] Thus this project aims to discover small molecule probes that would not only help in gaining a better understanding of the complex regulatory mechanism of alpha7 integrin expression, but also lead to development of pharmacological agents to fight muscular dystrophy. NIH Chemical Genomics Center [NCGC] NIH Molecular Libraries Probe Centers Network [MLPCN] MLPCN Grant: NS058429 Assay Submitter (PI): Dean Burkin, University of Nevada School of Medicine
A total of 250 alpha7betagal+/- myoblasts at passage 13 were dispensed using a mulitdrop from Thermo into black low base tissue culture treated microclear aurora plates in 6 ul media containing DMEM without phenol, 5% FBS, 1x GluMax and 1x Penicillin/Streptomycin. The plates were incubated 16-24 hr at 37C, 5% CO2, 95% humidity covered with low evaporation stainless steel lids from Kalypsys. Compounds were then dispensed using a Kalypsys pintool to deliver 23 nl/well compounds in DMSO (diluted into 6 uL resulting in a 1:260 dilution of compound). The control compound used was the cdk2 inhibitor SU9516 from Tocirs (found in the initial LOPAC screen). The plates were incubated for 48 hours at 37C, 5% CO2, 95% humidity using the same stainless steel lids. After incubation with compound, 5 ul of the media was aspirated using the Kalypsys washer/dispenser and 3 ul of the Mammalian Protein Extraction Reagent (MPER) lysis buffer (Thermo Fisher) was added. The plates were spun at 2000 rpms to remove bubbles and an initial capture was acquired on the Viewlux (Perkin Elmer) with exciation at 480 nm and emission at 540 nm for 25 seconds to omit any auto fluorescent compounds. The plates were then incubated for 10 minutes at room temperature. After incubation, 3 ul of 125 uM Fluorescein di-galactoside (FDG) (Marker Gene Technologies) diluted in PBS with 2 mM MgCl2 and 0.2% betamercaptoethanol (BME) was added, the plates were spun at 2000 rpms and incubated for 30 minutes at room temperature. The plates were again read on the Viewlux with exciation at 480 nm and emission at 540 nm for 25 seconds.
Potency is the fitted concentration of half-maximal effect.

| Compound | Potency |
| --- | --- |
| CN1OC[C@@H]2CN[C@H](c3ccc(-c4ccccc4)cc3)C[C@@H]21 | inactive |
| O=C1[C@H]2[C@@H](c3ccc(C(F)(F)F)cc3)N[C@]3(CCCN(Cc4ccc(Br)cc4)C3=O)[C@H]2C(=O)N1Cc1ccccc1 | inactive |
| CN1CCN(c2ccncc2S(=O)(=O)N2CCCC2)CC1 | inactive |
| CC(C)NC(=O)Nc1ccc2c(c1)C(=O)N([C@H](C)CO)C[C@H](C)[C@@H](CN(C)Cc1ccc(C(F)(F)F)cc1)OCCCC[C@@H](C)O2 | inactive |
| COc1ccccc1NC(=O)C(CC(=O)O)Cc1cc(C)cc(C)c1 (stereo unspecified) | inactive |
| COc1cccc(N2C(=O)CC(N3CCN(S(=O)(=O)c4ccccc4)CC3)C2=O)c1 (stereo unspecified) | inactive |
| COc1ccc(Cn2c(=O)oc3ccccc32)cc1 | inactive |
| C[C@H]1CN([C@@H](C)CO)C(=O)CCCn2nncc2CO[C@@H]1CN(C)Cc1ccc(Oc2ccccc2)cc1 | inactive |
| O=C1CCc2cc(S(=O)(=O)Nc3ccc(C(F)(F)F)cc3)cc3c2N1CC3 | 11.2 µM (active) |
| CC1(c2cccc(N)c2)OCCO1 | inactive |
| Cc1ccc(-c2ccc(CN3C(C)C(=O)N(Cc4cn(CCC5OCCCO5)nn4)CCS3(=O)=O)cc2)cc1 (stereo unspecified) | inactive |
| COC(=O)C[C@H]1C[C@@H]2c3cc(NC(=O)Nc4ccccc4)ccc3O[C@@H]2[C@@H](CO)O1 | inactive |
| CCN(CC)C(=O)C1=C(C)N(Cc2ccc(OC)cc2)C(=O)C(CC(=O)NCCCCc2ccccc2)C1 (stereo unspecified) | inactive |
| CC(C)N=C1CCCC1C(=S)SSC(=S)C1CCCC1=NC(C)C (stereo unspecified) | inactive |
| NC1=CC(=O)C(=O)c2cccnc21 | inactive |
| O=c1[nH]c2ccccc2n1C1CCN(CCOc2ccccc2)CC1 | inactive |
| Cc1ccc([C@H]2N[C@]3(CCCN(CC4CCCCC4)C3=O)[C@H]3C(=O)N(Cc4ccccc4)C(=O)[C@@H]23)cc1 | inactive |
| CSc1ncnc2c1ncn2CCCNCc1cccs1 | inactive |
| Cc1nc(-c2ccc(F)cc2)c(CC(=O)Nc2cccc(S(=O)(=O)N3CCOCC3)c2)s1 | inactive |
| CC(C)NC(=S)NN=C1CCCCCCCCCCC1 | 3.16 µM (active) |
| C[C@@H]1CN([C@H](C)CO)C(=O)CCCn2nncc2CO[C@@H]1CN(C)S(=O)(=O)c1cccc(C#N)c1 | inactive |
| O=C(CN1C(=O)NC2(CCc3ccccc32)C1=O)NC1CCCCC1 (stereo unspecified) | inactive |
| COc1cc(C(=O)N2CCOC23CCN(Cc2ccccc2)CC3)cc(OC)c1OC | inactive |
| CC(=O)Nc1ccc(NC(=O)[C@@H](NC(=O)c2cccc(C)c2)C(C)C)cc1 | 5.62 µM (active) |
| COc1ccc(CCNC(=O)CN(c2ccccc2)S(=O)(=O)c2ccccc2)cc1 | inactive |
| Cc1cc(C)c2c(=O)n3c(nc2c1)C(CC(C)C)NC(=O)c1cc2ccccc2cc1-3 (stereo unspecified) | inactive |
